According to PubChem BioAssay (NCATS):
Results filed as inconclusive are left out. Activity calls are given as the source filed them. Calls follow the shape of the dose curve; as a rule, active = well fitted cell-killing curve with a large enough effect; inconclusive = small, poorly fitted or top-dose-only effect, or effect the other way; inactive = flat fitted curve, though single readings scatter.

Experiments:
Experiment in all cases: Primary qHTS to identify gynecologic anti-cancer compounds using libraries of approved drugs and bioactive compounds (AID 1345084); also: nearly all actives have a fitted effect of over 55% in size
Conditions in all cases: Gynecologic cancer cell panel viability, ATPlite luminescence, 48 h; series mostly up to 57.5 µM
SKOV3 = test system: SKOV3
Method in brief: (§1)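 ATP-based viability (ATPlite), 1,000 cells/well, 16 h pre-incubation, 48 h compound at 37 C, 5% CO2, 15 min RT before read.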

Tov-21-G = test system: Tov-21-G
Method in brief: as §1

Tov112D = test system: Tov112D
Method in brief: as §1
% is scaled to controls: 0 for no effect and ±100 for the full control effect.

CC1(C)CC2C3=CCC4[C@@]5(C)CC[C@H](OC6OCC(O)C(OC7OC(CO)C(O)C(O)C7O)C6O)C(C)(C)C5CC[C@@]4(C)[C@]3(C)C[C@H](O)[C@@]2(CO)[C@H](OC(=O)c2ccccc2)C1 (stereo not given in full)
inactive: activity change, negative = cytotoxicity (SKOV3) 0% [at 11.6 µM] | activity change, negative = cytotoxicity (Tov-21-G) 6.98% [at 11.6 µM] | activity change, negative = cytotoxicity (Tov112D) -1.17% [at 11.6 µM]

CC1CCC2C(C(=O)O)=CC3(O)CC(C)(C)CC123 (stereo not given)
inactive: Potency (SKOV3) | Potency (Tov-21-G) | Potency (Tov112D)

O=C(NC1CCN(CC(F)(F)F)CC1)c1ccc(-c2cccc(F)c2)nc1
inactive: Potency (SKOV3) | Potency (Tov-21-G) | Potency (Tov112D)

C/C(=C\CCC(C)C1CC(O)C2(C)C3CCC4C(C)(C)C(OC5OCC(O)C(O)C5O)CCC45CC35CC(O)C12C)C(=O)O (stereo not given)
inactive: Potency (SKOV3) | Potency (Tov-21-G) | Potency (Tov112D)

C[C@@H]1O[C@@H](O[C@H]2[C@H](OC(=O)[C@]34CCC(C)(C)C[C@H]3C3=CCC5[C@@]6(C)CC[C@H](O[C@@H]7O[C@H](CO[C@@H]8OC[C@H](O)[C@H](O)[C@H]8O[C@@H]8OC[C@@H](O)[C@H](O)[C@H]8O)[C@@H](O)[C@H](O)[C@H]7O)C(C)(C)C6CC[C@@]5(C)[C@]3(C)C[C@H]4O)O[C@H](CO)[C@@H](O)[C@@H]2O)[C@H](O[C@@H]2O[C@H](CO)[C@@H](O)[C@H](O)[C@H]2O)[C@H](O)[C@H]1O[C@@H]1OC[C@@H](O)[C@H](O[C@@H]2OC[C@@H](O)[C@H](O)[C@H]2O)[C@H]1O (stereo not given in full)
inactive: activity change, negative = cytotoxicity (SKOV3) 0% [at 6.55 µM] | activity change, negative = cytotoxicity (Tov-21-G) -2.86% [at 6.55 µM] | activity change, negative = cytotoxicity (Tov112D) 0.0551% [at 6.55 µM]

N[C@@H](CCNCc1ccc(Cl)cc1)C(=O)N1CCCCC1
inactive: Potency (SKOV3) | Potency (Tov-21-G) | Potency (Tov112D)

C/C(=C\CCC1(C)C2CC3C(C2)C31C)C(=O)O (stereo not given)
inactive: Potency (SKOV3) | Potency (Tov-21-G) | Potency (Tov112D)

Cc1c(F)cc(C(=O)NC2CC2)cc1-c1ccc(C(=O)NCC(C)(C)C)cn1
inactive: Potency (SKOV3) | Potency (Tov-21-G) | Potency (Tov112D)

CO[C@@H]1[C@]2(O)C(=O)N3/C=C\C(C)(C)c4[nH]c5ccccc5c4/C=C\3C(=O)N2[C@]23[C@H](CO)C(C)(C)N2c2ccccc2[C@]13O
inactive: Potency (SKOV3) | Potency (Tov-21-G) | Potency (Tov112D)

C=CC1(C)CC2CCC3C(C)(C(=O)O)CCCC3(C)C2=CC1=O (stereo not given)
inactive: Potency (SKOV3) | Potency (Tov-21-G) | Potency (Tov112D)

O=C(/C=C/c1ccc(O)cc1)OC[C@H]1O[C@@H](O/C(=C\c2ccccc2)C(=O)O)[C@H](O)[C@@H](O)[C@@H]1O
inactive: Potency (SKOV3) | Potency (Tov-21-G) | Potency (Tov112D)

O=C(O)c1ccc(NC(=O)[C@H](CC2CCCC2)n2cnc(C(F)(F)F)c2)nc1
inactive: Potency (SKOV3) | Potency (Tov-21-G) | Potency (Tov112D)

CC1(C)CC[C@]2(C(=O)O)[C@H](O)C[C@]3(C)C(=CCC4[C@@]5(C)CC[C@H](O[C@@H]6OC[C@@H](O)[C@H](O)[C@H]6O)[C@@](C)(C(=O)O)C5CC[C@]43C)[C@@H]2C1 (stereo not given in full)
inactive: Potency (SKOV3) | Potency (Tov-21-G) | Potency (Tov112D)

Cn1cc(Nc2cnccc2C(=O)O)c2cccnc21
inactive: Potency (SKOV3) | Potency (Tov-21-G) | Potency (Tov112D)

O=C(O)c1cccc(C(=O)CCC2OC(n3cnc4c(=O)[nH]cnc43)C(O)C2O)c1 (stereo not given)
inactive: Potency (SKOV3) | Potency (Tov-21-G) | Potency (Tov112D)

OC[C@@]1(O)CO[C@@H](OC[C@H]2O[C@@H](Oc3ccccc3)[C@H](O)[C@@H](O)[C@@H]2O)[C@@H]1O
inactive: Potency (SKOV3) | Potency (Tov-21-G) | Potency (Tov112D)

CC1(C)CC[C@]2(C(=O)O[C@@H]3O[C@H](CO)[C@@H](O)[C@H](O)[C@H]3O)CC[C@]3(C)C(=CCC4[C@@]5(C)C[C@@H](O)[C@H](O)[C@@](C)(CO)C5[C@H](O)C[C@]43C)C2[C@@H]1O (stereo not given in full)
inactive: Potency (SKOV3) | Potency (Tov-21-G) | Potency (Tov112D)

C=C1C(OC(C)=O)C(=O)C2C(C)(C)C(O)CCC2(C)C1CC(OC(C)=O)/C(C)=C/COC(C)=O (stereo not given)
inactive: Potency (SKOV3) | Potency (Tov-21-G) | Potency (Tov112D)

O=C(/C=C/c1ccc(O)cc1)OCC1OC(O)C(OC2OC(CO)C(O)C(O)C2O)C(O)C1O (stereo not given)
inactive: Potency (SKOV3) | Potency (Tov-21-G) | Potency (Tov112D)

CCC(C)/C=C(C)/C=C/C1=CC2=C(Cl)C(=O)C(C)(O)C(=O)C2(O)C(OC)O1 (stereo not given)
inactive: Potency (SKOV3) | Potency (Tov-21-G) | Potency (Tov112D)

CC(=O)O[C@H]1C[C@@]2(C)[C@@H](CC[C@H]3[C@@]4(C)C=CC(=O)[C@@H](C)[C@@H]4[C@H](OC(C)=O)C(=O)[C@@]32C)/C1=C(\CCC=C(C)C)C(=O)O
inactive: Potency (SKOV3) | Potency (Tov-21-G) | Potency (Tov112D)

NC[C@@H]1O[C@@H](O[C@@H]2[C@@H](O[C@@H]3O[C@H](CO)[C@@H](O)[C@H]3O)[C@H](O)[C@@H](N)C[C@H]2N)[C@@H](N)[C@H](O)[C@H]1O
inactive: activity change, negative = cytotoxicity (SKOV3) 2.15% [at 11.6 µM] | activity change, negative = cytotoxicity (Tov-21-G) -2.07% [at 11.6 µM] | activity change, negative = cytotoxicity (Tov112D) -1.83% [at 11.6 µM]

OC[C@@]1(O)CO[C@H](OC[C@H]2O[C@@H](OCCc3ccccc3)[C@H](O)[C@@H](O)[C@@H]2O)[C@@H]1O
inactive: Potency (SKOV3) | Potency (Tov-21-G) | Potency (Tov112D)

O=C(/C=C/c1ccccc1)O[C@@H]1[C@@H](CO)O[C@@](CO)(O[C@H]2O[C@H](CO)[C@@H](O)[C@H](O)[C@H]2O)[C@H]1O
inactive: Potency (SKOV3) | Potency (Tov-21-G) | Potency (Tov112D)

CC12CC34CC(O)C5C(CO)(CO)CC(=O)CC5(C)C3CC1C2C4 (stereo not given)
inactive: Potency (SKOV3) | Potency (Tov-21-G) | Potency (Tov112D)

COc1ccc(Oc2c(Cl)cnn(C3c4ccccc4-c4ccccc43)c2=O)cc1
inactive: Potency (SKOV3) | Potency (Tov-21-G) | Potency (Tov112D)

C=CCC/C=C/C#CCCCCCCCC[C@H]1C(=O)O[C@H](C)[C@@H]1O
inactive: Potency (SKOV3) | Potency (Tov-21-G) | Potency (Tov112D)

COCc1c(O)c(C(=O)O)c(C)c2c1OC(=O)c1c(C)cc(O)c(CO)c1O2
inactive: Potency (SKOV3) | Potency (Tov-21-G) | Potency (Tov112D)

COc1cc2c(cc1O)C(c1ccc(O)cc1)C(C)C(C)C2 (stereo not given)
inactive: Potency (SKOV3) | Potency (Tov-21-G) | Potency (Tov112D)

CC[C@H]1OC(=O)[C@H](C)C(=O)[C@H](C)[C@@H](OC2O[C@H](C)C[C@H](N(C)C)[C@H]2O)[C@@H](C)C[C@@H](C)C(=O)/C=C/[C@]1(C)O (stereo not given in full)
inactive: Potency (SKOV3) | Potency (Tov-21-G) | Potency (Tov112D)

C=C1CC[C@@H]2[C@](C)(CO)[C@H](O[C@@H]3O[C@H](CO)[C@@H](O)[C@H](O)[C@H]3O)CC[C@@]2(C)[C@@H]1C/C=C1/C(=O)OC[C@H]1O
inactive: Potency (SKOV3) | Potency (Tov-21-G) | Potency (Tov112D)

O=C(O)[C@H](Cc1ccccc1)Oc1ccc(-c2ccccc2)cc1
inactive: Potency (SKOV3) | Potency (Tov-21-G) | Potency (Tov112D)

C=CC(C)(O)CC/C=C(\C)COC1O[C@H](CO)[C@@H](O)[C@H](O)[C@H]1O (stereo not given in full)
inactive: Potency (SKOV3) | Potency (Tov-21-G) | Potency (Tov112D)

CC(C)=CC1C[C@](C)(O)[C@@H]2[C@H]3CCC4[C@@]5(C)CC[C@H](O[C@@H]6OC[C@H](O)[C@H](O[C@@H]7O[C@H](CO[C@@H]8O[C@H](CO)[C@@H](O)[C@H](O)[C@H]8O)[C@@H](O)[C@H](O)[C@H]7O)[C@H]6O[C@@H]6O[C@@H](C)[C@H](O)[C@@H](O)[C@H]6O)C(C)(C)[C@@H]5CC[C@@]4(C)[C@@]34CO[C@@]2(C4)O1 (stereo not given in full)
inactive: activity change, negative = cytotoxicity (SKOV3) 2.44% [at 11.6 µM] | activity change, negative = cytotoxicity (Tov-21-G) 9.39% [at 11.6 µM] | activity change, negative = cytotoxicity (Tov112D) 6.5% [at 11.6 µM]

CC(=O)OC(C)C(C)(O)C(=O)O[C@@H]1CC[C@]2(C)CC(=O)C(=C(C)C)C[C@H]2[C@]1(C)OC(C)=O (stereo not given in full)
inactive: Potency (SKOV3) | Potency (Tov-21-G) | Potency (Tov112D)

C[C@@H]1O[C@@H](O[C@H]2[C@H](Oc3cc(O)c(C(=O)CCc4ccc(O)cc4)c(O)c3)O[C@H](CO)[C@@H](O)[C@@H]2O)[C@H](O)[C@H](O)[C@H]1O
inactive: Potency (SKOV3) | Potency (Tov-21-G) | Potency (Tov112D)

CC(O)C(=O)/C=C/C=C/C(=O)OC1C=C2COC(=O)C2(O)C2(C)CCCC(C)(C)C12 (stereo not given)
inactive: Potency (SKOV3) | Potency (Tov-21-G) | Potency (Tov112D)

C=C(C)[C@@H]1CC[C@]2(C)CC[C@]3(C)C(CCC4[C@@]5(C)CC[C@H](O)C(C)(C)C5CC[C@]43C)C12 (stereo not given in full)
inactive: Potency (SKOV3) | Potency (Tov-21-G) | Potency (Tov112D)

CC(=O)O[C@H]1C[C@@H](O)C(C)(C)C2C[C@@H](OC(C)=O)[C@@]3(C)C4=CCC(C(CO)CC(O)C5OC5(C)C)[C@]4(C)CCC3[C@]21C (stereo not given in full)
inactive: Potency (SKOV3) | Potency (Tov-21-G) | Potency (Tov112D)

CC1(C(=O)O)CC[C@]2(C(=O)OC3OC(CO)C(O)C(O)C3O)CC[C@]3(C)C(=CCC4[C@@]5(C)CC[C@H](OC6OCC(O)C(O)C6OC6OC(CO)C(O)C(O)C6O)C(C)(C)C5CC[C@]43C)C2C1 (stereo not given in full)
inactive: activity change, negative = cytotoxicity (SKOV3) -6.88% [at 11.6 µM] | activity change, negative = cytotoxicity (Tov-21-G) 15.1% [at 11.6 µM] | activity change, negative = cytotoxicity (Tov112D) -1.55% [at 11.6 µM]

COc1ccc(/C=C/C(=O)O[C@@H]2[C@@H](O)[C@@H](O)[C@H](O[C@H]3[C@@H]4C=CO[C@@H](O[C@@H]5O[C@H](CO)[C@@H](O)[C@H](O)[C@H]5O)[C@@H]4[C@@]4(CO)O[C@@H]34)O[C@H]2C)cc1
inactive: Potency (SKOV3) | Potency (Tov-21-G) | Potency (Tov112D)

CC1=C(C(=O)OC2OC(COC3OC(CO)C(O)C(O)C3O)C(O)C(O)C2O)C(C)(C)CCC1 (stereo not given)
inactive: Potency (SKOV3) | Potency (Tov-21-G) | Potency (Tov112D)

CC(C)CC(=O)O[C@@H]1O[C@H](CO)[C@@H](O[C@H]2O[C@H](C)[C@@H](N[C@H]3C=C(CO)[C@@H](O[C@H]4O[C@H](CO)[C@@H](O[C@H]5O[C@H](CO)[C@@H](O[C@H]6O[C@H](CO)[C@@H](O)[C@H](O)[C@H]6O)[C@H](O)[C@H]5O)[C@H](O)[C@H]4O)[C@H](O)[C@H]3O)[C@H](O)[C@H]2O)[C@H](O)[C@H]1O
inactive: activity change, negative = cytotoxicity (SKOV3) 18.6% [at 11.6 µM] | activity change, negative = cytotoxicity (Tov-21-G) 2.23% [at 11.6 µM] | activity change, negative = cytotoxicity (Tov112D) -0.277% [at 11.6 µM]

CCCCCOC(=O)Nc1nc(=O)n(C2O[C@H](C)[C@@H](O)[C@H]2O)cc1F (stereo not given in full)
inactive: Potency (SKOV3) | Potency (Tov-21-G) | Potency (Tov112D)

N=C(N)c1ccc2nc(-c3cc(CC(=O)NC(CC(=O)O)C(=O)O)cc(-c4cc(S(N)(=O)=O)ccc4O)c3O)[nH]c2c1 (stereo not given)
inactive: Potency (SKOV3) | Potency (Tov-21-G) | Potency (Tov112D)
